# Rtt109 Vps75 – inhibitors of Candida albicans Rtt109/Vps75 histone acetyltransferase | Q5AAJ8 | purified Rtt109/Vps75, ThioGlo CoA-SH fluorescence, 4 h | 0.16% of 330,000 active | inhibition, % at 34.9 µM;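 active = inhibition of at least 50% in every replicate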
# LANA-H2A inh – blocks KSHV LANA binding to histone H2A/H2B | Q9QR71 | cell-free LANA-H2A/H2B peptide, fluorescence polarization | inhibition, % (concentration not given with the values) | 0.6% of 320,000 active | AID 2629; in the data active = inhibition mostly above about 10%, no sharp cut-off; inactive = mostly below about 6.7%
# ALR inh – human ALR oxidase inhibition via reduced H2O2. AID 485317. purified ALR, DTT oxidation, H2O2 HRP-luminol luminescence. inhibition, % (no concentration beside the values). 3.8% of 290,000 active;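 active = mean replicate inhibition above about 79%, with every replicate also reaching it, limit read from the data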
# Target sequence (P55789 whole entry, looked up): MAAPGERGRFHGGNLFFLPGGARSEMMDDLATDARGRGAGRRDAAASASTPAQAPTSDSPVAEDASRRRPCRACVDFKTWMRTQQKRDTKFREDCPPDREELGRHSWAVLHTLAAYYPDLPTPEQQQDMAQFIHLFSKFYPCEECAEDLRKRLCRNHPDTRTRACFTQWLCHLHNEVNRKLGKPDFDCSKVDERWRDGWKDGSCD
# PRMT1 inh – inhibitors of human PRMT1 | Q99873 | recombinant PRMT1, activity-based probe fluorescence polarization | inhibition, % at 2.79 µM | 1.3% of 370,000 active | AID 652257;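 active = inhibition above about 21% made by adding two undisclosed values, limit read from the data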
# Target sequence (Q99873 whole entry, looked up): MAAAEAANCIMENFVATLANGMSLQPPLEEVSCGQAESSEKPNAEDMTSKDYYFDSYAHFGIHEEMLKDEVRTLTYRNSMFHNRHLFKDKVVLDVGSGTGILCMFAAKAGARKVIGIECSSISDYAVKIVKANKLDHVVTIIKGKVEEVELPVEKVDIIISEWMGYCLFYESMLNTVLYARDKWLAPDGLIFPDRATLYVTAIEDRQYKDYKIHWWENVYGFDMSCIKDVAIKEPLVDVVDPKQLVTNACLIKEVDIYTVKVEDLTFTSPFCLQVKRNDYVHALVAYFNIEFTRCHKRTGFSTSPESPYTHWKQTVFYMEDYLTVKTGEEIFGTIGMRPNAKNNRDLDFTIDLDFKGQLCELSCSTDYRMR
# ABHD5 PLIN5 PPI – ABHD5-PLIN5 protein interaction inhibition; 0.78% of 360,000 active; Q00G26+Q8WTS1; inhibition, % at 4 µM; Split G. princeps luciferase complementation, luminescence, 4 h;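 active = inhibition above the mean inhibition across every tested compound plus 3 SD, cut at about 22% in these data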;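 note: 0% = DMSO only wells and the 100% control is not disclosed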
# rCAG RNA binder – binds r(CAG) RNA repeats; AID 651821; inhibition, % at 3 µM; 1.3% of 370,000 active; r(CAG) RNA repeat, TO-PRO-1 dye displacement fluorescence;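 active = inhibition above the plate cutoff, the mean of all test compounds on that plate plus 3 SD, cut at about 35% in these data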;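 note: 0% = DMSO alone and 100% = 100 µM mitoxantrone as full dye displacement; higher means more dye released from RNA so lower well fluorescence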
# * hit, by the source's call; ? = inconclusive; · = no result given; + = active, no number. Shown are actives, neighbours in structure and some others; about 5.9% of the full set was active somewhere.
SMILES,Rtt109 Vps75,LANA-H2A inh,ALR inh,PRMT1 inh,ABHD5 PLIN5 PPI,rCAG RNA binder
O=S(=O)(Nc1ccc(O)cc1)c1cccc2cccnc12,-7,0,101*,4,2,0
ClCc1cc2ccccc2nc1Cl,1,0,-5,4,-8,3
Cc1ccc(CNC(=O)C2CCC(=O)N2Cc2ccccc2Cl)cc1 (centres undefined),2,-4,·,-1,-3,0
O=C(O)c1cc(NC(=O)c2ccccc2F)cc(NC(=O)c2ccccc2F)c1,-8,4,5,2,-4,8
COc1ccccc1CNc1ccc(N2CCCCC2)cc1,6,-3,98*,·,-10,·
Cc1ccsc1C=Nc1ccc(O)cc1,8,-1,96*,·,-4,·
CCN(CC)c1ccc(C=C2C(=O)OC(c3ccccc3)OC2=O)cc1 (centres undefined),-4,5,26,-2,-2,-2
CCOc1ccc(NCc2cccn2-c2nnc(N3CCC(C(=O)NCCCN4CC(C)CC(C)C4)CC3)s2)cc1 (centres undefined),6,-1,100*,0,9,-6
CC1(C)CC(=O)C(C2C3=C(CC(C)(C)CC3=O)Oc3ccccc32)=C(O)C1 (centres undefined),-5,2,3,-2,-1,5
COC(=O)c1c(NC(=O)CCc2ccc(C)o2)sc(C)c1C,-3,1,97*,5,10,4
C=C(C(=O)Oc1ccccc1C(C)(C)C)c1ccccc1,·,0,?,·,·,·
CCN(C[C@H]1N[C@@](Cc2ccccc2)(C(=O)OC)[C@H]2C(=O)N(Cc3ccccc3)C(=O)[C@@H]12)S(=O)(=O)c1ccc(OC(F)(F)F)cc1,4,+,2,5,-2,10
COc1ccccc1Nc1nc(-c2cccs2)cs1,-2,0,-3,20,-14,35*
C/C(CC(=O)Nc1ccc(N(C)C)cc1)=N\NC(=O)c1ccccn1,-2,1,96*,2,4,4
CN(C)c1ccc(CN(Cc2ccco2)C(=O)c2ccco2)cc1,15,-2,99*,-5,13,1
Cc1ccc(S(=O)(=O)Nc2c(C)n(C)n(-c3ccccc3)c2=O)cc1C(=O)NCc1ccco1,15,·,·,1,4,3
CC(C(=O)Nc1ccc(O)cc1)c1cccc(C(=O)c2ccccc2)c1 (centres undefined),10,5,99*,-1,0,1
O=C(CN(CCc1ccccc1)S(=O)(=O)c1cccs1)N1CCOCC1,·,·,·,0,·,1
CN1C2CCC1/C(=C\c1ccc(F)cc1)C(=O)/C2=C/c1ccc(F)cc1,2,-1,-1,-1,12,-1
CCCN(CC(=O)Nc1ccccc1C)C(=O)Cc1c(C)nc2ccccc2c1C,-7,140*,·,0,0,7
CCOc1cc(/C=C2\C(=O)ON=C2c2ccccc2)ccc1OC,-13,-1,92*,1,-9,4
CCc1ccc(-c2nc(CS(=O)CC(=O)NC3CC3)c(C)o2)cc1 (centres undefined),-1,-1,98*,3,2,0
Cc1ccccc1NC(=O)N(C)[C@H]1C[C@H]2c3[nH]c4c(-c5ccccc5)cccc4c3CCN2C(=O)[C@H]1[C@H](C)O,·,·,·,-3,·,6
Cc1cccc(NC2=C(NCCO)C(=O)c3ccccc3C2=O)c1,-6,2,99*,1,-23,-3
O=C(C1CCCN1S(=O)(=O)c1ccc(Cl)s1)N1CCN(c2ccccc2)CC1 (centres undefined),·,·,·,-1,·,6
SMILES,Rtt109 Vps75,LANA-H2A inh,ALR inh,PRMT1 inh,ABHD5 PLIN5 PPI,rCAG RNA binder
COc1cc(C=NCC2OCCc3ccccc32)cc(OC)c1 (centres undefined),1,18*,-4,2,-4,-2
CCC(=O)N1CCc2cc(S(=O)(=O)CCC(=O)Nc3ccc(C(C)=O)cc3)ccc21,22,1,34,2,2,-3
CCCN1CNc2c(c(=O)[nH]c(=S)n2CCc2ccccc2)C1,-1,0,91*,-2,1,-1
NC(=O)c1ccc(NC(=O)COC(=O)c2ccc(Cl)nc2)cc1,-4,12*,0,-4,1,2
Cc1cccc(C(=O)N2CCCC(Nc3ccc(F)c(F)c3)C2)n1 (centres undefined),6,2,45,0,7,-5
Cc1onc(-c2ccccc2)c1C(=O)Nc1nc2c(s1)CCCC2,-3,-3,-6,3,-1,-1
O=S(=O)(Nc1cccc(-n2cnnn2)c1)c1ccccc1,5,-1,-5,-2,1,4
COc1ccc(CCN2CC(C(=O)NCCCc3ccncc3)CCC2=O)cc1 (centres undefined),·,·,·,1,6,0
CCNC1=C(Cl)C(=O)c2ccccc2C1=O,10,-3,-39,-3,-2,1
OC(c1ccccc1)(c1ccccc1)C1CCN(CCCOc2ccncc2)CC1,·,·,·,-1,·,1
CCCCCCCCN1C(=O)[C@@H](CC(=O)N2CCN(C(=O)c3ccco3)CC2)C[C@@]2(C(=O)OC)C1=C[C@H](C1CCCC1)O[C@@H]2C,·,·,·,0,·,13
COc1cc(OC)c(C2SCCS2)c(OC)c1,-9,0,99*,7,4,6
CCCc1cc(NC(=O)CCl)n(-c2ccccc2)n1,·,1,97*,-2,5,1
CCOC(=O)C1CCCN(C(=O)c2ccc(-c3ccc([N+](=O)[O-])cc3)o2)C1 (centres undefined),-11,0,6,24*,5,11
CC(C)Cc1ccc(CN2C(C)C(=O)N(Cc3cn(Cc4ccco4)nn3)CCS2(=O)=O)cc1 (centres undefined),·,·,·,7,11,51*
CCCCCCOc1ccc(/C=C/C(=O)N2CCOCC2)cc1OC,-7,11*,-25,-4,0,-11
O=C(CSC1=NNC(c2ccccn2)S1)Nc1ccc(C(F)(F)F)cc1 (centres undefined),-18,2,·,24*,1,12
COC(=O)[C@@]12C[C@@H](CC(=O)NCCCCc3ccccc3)C(=O)N(Cc3ccc4c(c3)OCO4)C1=CCC(C)(C)C2,·,·,·,-5,10,8
CCOC(=O)C1=C(O)/C(=C\c2cc(C)n(-c3ccccc3F)c2C)N=C1C,-4,4,-6,7,2,5
Cc1ccc(C2CC(c3ccco3)n3ncnc3N2)cc1 (centres undefined),0,0,69,4,2,0
NC(Cc1ccc(F)cc1)c1csc(Nc2cc(Oc3ccccc3)ncn2)n1 (centres undefined),·,·,·,-7,-12,18
CN(C)CC1CCC/C(=C/c2ccc(Cl)cc2)C1=O (centres undefined),1,·,·,3,5,2
CCN(CC(=O)NCc1ccncc1)S(=O)(=O)c1ccc(OC)cc1,10,-1,-2,3,11,-1
C#CCOCCOCCOCCNc1nc(N2CCN(C(=O)CCCCCCCCCCNC(=O)[C@H](CCCCN)n3cc(C[C@@H](C)CC)nn3)CC2)nc(N2CCN(C(=O)CCCCCCCCCCNC(=O)[C@@H]([C@H](C)O)n3cc(C)nn3)CC2)n1,?,1,-21,·,53*,·

# Bioassay records (PubChem BioAssay)
